Assay outcomes: PubChem, National Center for Advancing Translational Sciences (NCATS)
DT40 TDP1 no CPT – qHTS for Inhibitors of human tyrosyl-DNA phosphodiesterase 1 (TDP1): qHTS in cells in absence of CPT | DT40 Tdp1-/- hTDP1 cells, no CPT, ATP luminescence, 48 h | Potency, µM (highest dose often 46.2 µM), most hits filed as inhibitors | actives 15% (n = 420,000); further: nearly all actives have a fitted effect of over 55% in size
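A cellular qHTS used chicken DT40 cells lacking endogenous Tdp1 but carrying stably transfected human TDP1. Compounds were applied without camptothecin, and cell growth kinetics were judged by ATP-dependent luminescence after ≥48 hr.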
HT1080 IDH1KD tx – qHTS for induction of synthetic lethality in tumor cells producing 2HG: qHTS for the HT-1080-IDH1KD cell line | HT-1080 IDH1 knockdown viability, ATP luminescence, 48 h | Potency, µM (series often up to 46.1 µM), usual class: cytotoxic | actives 2% (n = 360,000)
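Cytotoxicity counter-line: IDH1KD HT-1080, 48 h, CellTiter-Glo. Curves classed by r2, magnitude and activity.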
HT1080-NT tox – qHTS for induction of synthetic lethality in tumor cells producing 2HG: qHTS for the HT-1080-NT fibrosarcoma cell line; actives 1.6% (n = 360,000); Potency, µM (doses to about 46.1 µM), most hits filed as cytotoxic; HT-1080-NT fibrosarcoma viability, CellTiter-Glo ATP luminescence, 48 h;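 further: NT is the 2HG producing partner of a matched IDH1 knockdown line; nearly all actives have a fitted effect of over 55% in size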
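Luminescent CellTiter-Glo readout after 48 hours of compound exposure at 37 degrees C defined viability of HT-1080-NT cells. Activity was normalized to DMSO wells and cell-free media wells; concentration-response curves were fitted and assigned curve classes.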
IL-1B inflam inh – qHTS for Inhibitors of Inflammasome Signaling: IL-1-beta AlphaLISA Primary Screen | THP-1 LPS/ATP IL-1B secretion, AlphaLISA, 16 h; stronger effect = lower value | activity change, % at 57.5 µM | actives 4.7% (n = 360,000); in the data active means activity change below about -50%; inconclusive means mostly about -30% to -49%
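THP-1 cells pretreated 1 hr with compounds (up to 57.5 uM final), then stimulated with LPS (250 ng/mL final) plus ATP (1.25 mM final); secreted IL-1B measured by AlphaLISA after 16 hr, decreased signal indicating inhibition.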
DT40 TDP1 CPT – qHTS for Inhibitors of human tyrosyl-DNA phosphodiesterase 1 (TDP1): qHTS in cells in presence of CPT; chicken DT40 Tdp1-/-;hTDP1 cells + 20 nM CPT, ATP luminescence, 48 h; Potency, µM (top dose mostly 46.2 µM), most hits filed as inhibitors; actives 12% (n = 420,000); further: nearly all actives have a fitted effect of over 55% in size
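Chicken DT40 Tdp1-/- cells stably complemented with human TDP1 were seeded at 400 cells/well in medium containing 20 nM camptothecin, exposed to pin-transferred compounds, and grown at 37 °C for at least 48 hr. Viability was read as ATP luminescence.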
A number is an active result; n = inactive; u = inconclusive; x = no result shown; [ ] = dose if it differs, or a comment. Rows were chosen to be rich in hits. Some 19% of all compounds tested hit in one or more screens of this group. Unless noted, the call rests on the fitted dose curve; in most records, active means well fitted curve in the direction sought with a large enough effect; inconclusive means small, poorly fitted or top-dose-only effect, or another doubt; inactive means no such curve, though single readings can be large; an effect the other way counts as inactive or inconclusive.

SMILES | DT40 TDP1 no CPT | HT1080 IDH1KD tx | HT1080-NT tox | IL-1B inflam inh | DT40 TDP1 CPT
CC(C)NC(=O)c1ccc(-c2ccccc2C(F)(F)F)o1 | n | n[9.24 µM] | n | u | n
Cc1cc(/C=C(\C#N)C(=O)NCC2CCCO2)c(C)n1-c1ccc(Cl)cc1 (configuration not stated) | u | u | n | n | 10µM
CN(c1ccccc1)S(=O)(=O)c1cccc(C(=O)NCCc2ccc(O)c(O)c2)c1 | 12µM | u | n | n | 8.2µM
Cc1ccccc1CNC(=O)C(=O)NCCC1CCCCN1S(=O)(=O)c1ccccc1 (configuration not stated) | 18µM | n | n | n | 16µM
Cc1ccc(N2CC(C(=O)Nc3nc4ccc(S(C)(=O)=O)cc4s3)CC2=O)cc1C (configuration not stated) | n | n | n | n | n
CC(OC(=O)c1ccc(-c2ccc(O)cc2)cc1)C(=O)NC1CCCCC1C (configuration not stated) | u | n | n | n | n
Cc1ccc2nc(-c3cccs3)c(Nc3ccccc3)n2c1 | u | n | n | x | u
COc1cccc(-n2cc(CNCc3cn(C)nc3-c3ccccc3F)cn2)c1 | 26µM | u | n | n | u
Cc1cc(C(C)(C)C)ccc1OCCOCCN1CCCC1 | u | n | n | n | u
Cc1cc(N2CCN(C)CC2)ccc1NC(=O)c1cccc(S(=O)(=O)N2CCc3ccccc3C2)c1 | 18.4µM | n | u | -103.4 | 23.1µM
CC1CCCN(C(=O)Cc2cn(Cc3cccc(Cl)c3)c3ccccc23)C1 (configuration not stated) | 15µM | u | u | -76 | u
Cc1ccc(S(=O)(=O)NNC(=O)c2ccncc2)cc1[N+](=O)[O-] | n | n | n | n | n
CCN1C(=O)c2ccccc2Sc2ccc(NC(=O)COc3ccc(Cl)cc3)cc21 | 18µM | x | x | x | 16µM
Cc1c(NC(=O)c2cccc3c(Cl)cccc23)cccc1-c1nc2ccccc2o1 | 21µM | x | x | x | 15µM
COc1ccc(CNC(=O)c2cccc(S(=O)(=O)N3CCCCC3)c2)cc1OC | u | n | n | n | 13µM
CCN(CCO)c1ccc(Nc2cc(-c3ccc(-c4ccccc4)cc3)ncn2)cc1 | 15µM | u | u | n | 18µM
Cc1ccc(S(=O)(=O)NCc2ccncc2)cc1C | 1.3µM | 23µM | n | n | 2.9µM
CCCCN(C)CCCNC(=O)c1ccc2c(c1)NC(=O)C(N1CCOCC1)S2 (configuration not stated) | n | n | n | n | n
CC(OC(=O)C1CCCC1)C(=O)Nc1ccc(C(N)=O)cc1 (configuration not stated) | n | n | n | n | n
Cc1ccc(C(=O)OCC(=O)Nc2c(C)n(C)n(-c3ccccc3)c2=O)cc1[N+](=O)[O-] | n | n | n | n | n
COc1ccccc1NC(=O)COC(=O)c1oc2ccccc2c1C | n | n | n | n | n
CCCn1cc(S(=O)(=O)c2ccc(CC)cc2)c(=O)c2cc(F)c(N(CC)CC)cc21 | 9.2µM | x | x | x | 8.2µM
Cc1nc2ccc(C(C(F)(F)F)(C(F)(F)F)C(F)(F)F)cc2[nH]1 | n | n | n | n | u
CCOP(=O)(OCC)C(Nc1ccc(OC)cc1)c1ccco1 (configuration not stated) | n | n | n | n | n
CCOC(=O)N1CCC(N2Cc3cccc(C(=O)Nc4ccccc4OC)c3C2=O)CC1 | 16µM | n | n | n | 23µM
SMILES | DT40 TDP1 no CPT | HT1080 IDH1KD tx | HT1080-NT tox | IL-1B inflam inh | DT40 TDP1 CPT
COc1cccc(CN2CCCC(c3nc(-c4ccncc4)ncc3-c3ccccc3C)C2)c1O (configuration not stated) | n | x | x | x | u
Cc1cccc(C)c1-n1nnnc1C(c1ccnc2ccccc12)N1CCN(CCN(C)C)CC1 (configuration not stated) | u | n | n | n | u
CCOc1ccccc1N1CCN(C(=O)c2csc(C)c2CC)CC1 | 20.6µM | n | n | u | u
Cc1c(N=C2NC(=O)/C(=C/c3ccc(O)cc3)S2)c(=O)n(-c2ccccc2)n1C | u | n | n | n | n
COc1ccc(/C=C/C(=O)N2CC(C)OC(C)C2)cc1OC (configuration not stated) | n | n | n | n | n
COc1c(Cl)cc(Cl)cc1/C=C/C(=O)c1ccc(NC(=O)c2cccs2)cc1 | 2.6µM | u | 21µM | -104 | 2.3µM
Cc1cc(N2CCN(c3ccccc3)CC2)nc(-n2nc(C)cc2C)n1 | 5.2µM | 1.1µM | 0.71µM | n | 4.6µM
CCOc1ccccc1CNC(=O)c1oc2ccc3c(c2c1C)C(=O)CC(C)(C)O3 | 13µM | x | x | x | u
CCCCCCn1c(C(C)O)nc2ccccc21 (configuration not stated) | u | n | n | n | u
Cc1ccc(C(=O)C[n+]2ccc(Cc3ccccc3)cc2)cc1 | 5.8µM | n | n | u | 5.8µM
O=C1CC(SCCc2nc3ccccc3[nH]2)C(=O)N1c1ccc(F)c(Cl)c1 (configuration not stated) | n | n | n | n | n
CCCN(CC(=O)Nc1ccc(Cl)cc1Cl)C(=O)/C=C/c1cc(OC)ccc1OC | 29µM | n | n | n | u
O=C(NCCCSc1ccccc1)c1cnc(Cl)c(Cl)c1 | n | n | n | -94 | n
Cc1cc(NC(=O)CSCC(=O)Nc2ccccc2N2CCCCC2)no1 | n | n | n | n | n
CC(C)(C)C(=O)Nc1nnc(SCC(=O)Nc2nccs2)s1 | n | n | n | n | n
COc1cccc(-c2cncnc2NCc2cccc(C)c2)c1 | 23µM | x | x | x | u
COc1cc(C(=O)NNC(=S)NC(=O)c2ccc(F)cc2)cc(OC)c1OC | u | u | n | n | 29µM
Cn1c(=O)[nH]c(=O)c2c1nc(CN1CCN(Cc3ccccc3)CC1)n2CC(N)=O | n | n | n | n | n
